# CBX7 AlphaScr = inhibitors of human CBX7 binding to H3K27me3 peptide. O95931. AlphaScreen His6-CBX7 / biotin-H3K27me3 peptide binding; stronger effect = lower value. normalised signal (fraction of DMSO) (no concentration beside the values). 66,000 tested, 1.1% active; in the data active = normalised signal below about 0.5
# Target sequence (O95931 whole entry, looked up): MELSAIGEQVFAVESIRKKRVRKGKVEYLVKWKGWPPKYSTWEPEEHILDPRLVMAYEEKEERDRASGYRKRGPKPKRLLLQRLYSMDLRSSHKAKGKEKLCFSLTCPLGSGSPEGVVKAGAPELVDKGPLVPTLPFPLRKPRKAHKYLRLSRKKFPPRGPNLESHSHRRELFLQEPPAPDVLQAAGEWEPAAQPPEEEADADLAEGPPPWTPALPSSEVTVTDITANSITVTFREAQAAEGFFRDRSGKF
# * = called active by the depositor; ! = not active in a repeat. This excerpt belongs to a sample that is enriched for hits.
SMILES,CBX7 AlphaScr
CCN(c1ccccc1)S(=O)(=O)c1ccc(C(=O)Nc2nnc(COC)o2)cc1,0.787
Cc1ccc(NC(=O)c2oc3ccc(S(=O)(=O)N4CC(C)CC(C)C4)cc3c2C)cc1Cl (stereo unspecified),1.03
COC(=O)c1ccc2nc(C)cc(Nc3ccc(C)cc3)c2c1,0.949
COc1ccccc1CNc1ccc2c(c1)nc(C)n2C,1.04
CC(=O)Nc1ccc(NS(=O)(=O)c2cccc3cccnc23)cc1,1
COc1ccc(-c2nc(-c3ccccc3)c(-c3ccccc3)[nH]2)c(OC)c1,0.37*
Cc1ccc(C)c(CN2C(=O)c3ccccc3S(=O)c3ccc(C(=O)NCc4cccnc4)cc32)c1 (stereo unspecified),0.863
Cc1ccc(Nc2nc(-c3c(C)nc4sccn34)cs2)c(C)c1,0.421*!
CN(C1CCCCC1)S(=O)(=O)c1ccc(C(=O)Nc2nnc(-c3ccccc3Cl)o2)cc1,0.912
Cc1nnc(NC(=O)c2ccc(S(=O)(=O)N(C)Cc3ccccc3)cc2)o1,0.00809*
CCN(CC)S(=O)(=O)c1ccc(C(=O)Nc2nnc(COC)o2)cc1,0.0237*
COc1ccc(C)cc1S(=O)(=O)NCCc1c(C)[nH]c2ccc(F)cc12,0.996
CCN1CCN(c2cc(C)c3cc(NC(=O)Cc4ccc(C)cc4)ccc3n2)CC1,1.73
CCc1ccc(NC(=O)CSc2nccn2-c2cc(C)cc(C)c2)cc1,0.954
CCCCN(CC)CCNC(=O)c1cn(C2CCCC2)c(=O)c2c1c1ccccc1n2C,0.925
CCOCCCNC(=O)c1cc(Nc2cc(C)cc(C)c2)nc2ccccc12,1.25
CC1CCN(Cc2cc(Cl)c(O)c3ncccc23)CC1,0.00286*
CC(C)C(=O)N1CC(=O)Nc2ccc(Cl)cc2C1c1ccc(F)cc1 (stereo unspecified),1.05
COc1ccc(OC)c(NC(=O)CN2C(=O)CC(c3ccccc3)Sc3ccccc32)c1 (stereo unspecified),0.72
COc1ccc(N2CCN(c3oc(COc4ccccc4F)nc3C#N)CC2)cc1,0.552
Fc1ccccc1-c1nc(N2CCc3ccccc3C2)c2ccccc2n1,1.08
Cc1ccccc1Cc1c(C)nc2c(C(=O)NC(C)C)cnn2c1C,0.988
Cc1c(C)n(CC(O)CNCCO)c2ccccc12 (stereo unspecified),0.917
Fc1cccc(Nc2nc(-c3ccccc3F)nc3ccccc23)c1,1.11
CCCCN(CC)S(=O)(=O)c1ccc(C(=O)Nc2nnc(C3CC3)o2)cc1,0.0365*
SMILES,CBX7 AlphaScr
CCOc1cc2c(cc1OCC)C(c1cccc(Cl)c1)NCC2 (stereo unspecified),1.08
Cc1ccc(Nc2nc(-c3ccc(-c4ccccc4)cc3)cs2)cc1Cl,0.884
COc1cccc(Cn2cc(C(=O)c3ccccc3)c(=O)c3cc(F)cc(F)c32)c1,0.699
Cc1ccc(NC(=O)CS(=O)(=O)c2nc(-c3ccccc3)cn2-c2ccc(Cl)cc2)cc1,0.794
COc1cc(C)c(S(=O)(=O)NCCc2c(C)[nH]c3ccc(C)cc23)cc1C,0.375*
COc1ccc(Nc2nc(-c3sc(NC(C)=O)nc3C)cs2)cc1,0.74
Cc1ccccc1CN1C(=O)c2ccccc2S(=O)c2ccc(C(=O)N(C)CCC#N)cc21 (stereo unspecified),1.04
CCCc1ccc(-c2ccc(C(=O)N3CCOCC3)cc2)nc1,1.03
COc1ccc(-n2cnc3cc(NC(=O)c4ccccc4)ccc32)cc1,1.02
COc1ccccc1OCc1nc(-c2ccccn2)no1,0.928
CCCc1cc(-c2[nH]ncc2-c2ccc3c(c2)OCCO3)c(O)cc1OC,0.292*
COc1ccc(C(NC(=O)CC(C)C)c2ccc3cccnc3c2O)cc1OC (stereo unspecified),0.0613*
COc1ccc(-c2nc(-c3ccccc3)c(-c3ccc(Sc4ccccc4)cc3)[nH]2)cc1OC,0.726
CCOc1ccc2nc(N3CCC(C(=O)NC4CCCc5ccccc54)CC3)sc2c1 (stereo unspecified),0.978
CCc1nnc(NC(=O)c2ccc(S(=O)(=O)N3CCC(C)CC3)cc2)o1,0.621
Cc1ccc(Nc2c(-c3ccc(N(C)C)cc3)nc3ccc(Br)cn23)cc1,0.859
Cc1ccc(OCc2nc(C#N)c(N3CCN(c4ccccc4)CC3)o2)cc1,0.458*
COc1ccc(N2C(=O)CCC(C(=O)NC3CCCCCC3)C2c2ccc(OC)c(OC)c2)cc1 (stereo unspecified),1.09
COCCNc1ccc2nnc(-c3ccc(F)cc3)n2n1,1.05
COc1ccccc1Nc1nc(-c2c(C)nc3sccn23)cs1,0.317*
Cc1c(C(=O)NCc2ccc3c(c2)OCO3)oc2ccc(S(=O)(=O)N3CC(C)CC(C)C3)cc12 (stereo unspecified),1.03
O=C(Nc1nc(-c2ccncc2)cs1)c1cccc(Oc2ccccc2)c1,0.915
Cc1ccccc1Nc1c(-c2ccccn2)nc2ccc(Br)cn12,0.916
CN1C(=O)CSc2ccc(NC(=O)NCc3ccccc3Cl)cc21,0.988
COc1ccc(C2C(=C(O)c3ccccc3)C(=O)C(=O)N2CCCn2ccnc2)cc1 (stereo unspecified),1.04
SMILES,CBX7 AlphaScr
O=C(NCCc1ccc(Cl)cc1)C1CCCN(S(=O)(=O)c2cccs2)C1 (stereo unspecified),1.02
COc1ccc(C(=O)Nc2c3c(nn2-c2ccccc2C)CS(=O)(=O)C3)cc1OC,1.03
CN(C)S(=O)(=O)c1ccc(C(=O)Nc2c(C(N)=O)oc3ccccc23)cc1,1.05
CCc1nnc(NC(=O)c2ccc(S(=O)(=O)N3CCCC(C)C3)cc2)o1 (stereo unspecified),0.638
CCCN(CCC)S(=O)(=O)c1ccc(C(=O)Nc2nnc(C)o2)cc1,0.0834*
O=C(Cn1ncc2c1-c1ccccc1OC2)N1CCN(C2CCCCC2)CC1,1
CCOC(=O)c1nnn(-c2nonc2N)c1CN1CCSCC1,0.864
COc1ccc(CN(C)CCc2ccccn2)c(OC)c1,0.698
N#Cc1nc(COc2ccccc2F)oc1N1CCN(c2ccccc2)CC1,0.48*
C=CCc1cc(C)ccc1OCC(O)CN1CCOCC1 (stereo unspecified),0.815
CCOC(=O)N1CCC(NC(=O)C2CCN(c3nc4ccc(OCC)cc4s3)CC2)CC1,0.928
COc1cc2c(cc1OC)C1C(C(=O)N3CCN(C)CC3)c3ccccc3C(=O)N1CC2 (stereo unspecified),1.01
CCCCCCOc1ccc(N2C(=O)CC(N3CCN(Cc4ccccc4)CC3)C2=O)cc1 (stereo unspecified),1.09
CC(C)(C)n1cnc2cc(NCc3cccc4ccccc34)ccc21,0.6
COCCN(CCOC)S(=O)(=O)c1ccc(C(=O)Nc2nnc(COC)o2)cc1,0.583
COc1ccc(C(=O)CC2(O)C(=O)N(Cc3ccccc3)c3ccccc32)cc1OC (stereo unspecified),1
COc1cccc(NC(=O)C(=O)NCCc2c[nH]c3ccccc23)c1,0.836
COc1ccc(NC(=O)[C@H](CSCc2ccccc2)N2Cc3ccccc3C2=O)cc1Cl,0.87
O=C(CC(C(=O)N1CCc2ccccc21)n1ccnc1)NC(c1ccccc1)c1ccccc1 (stereo unspecified),0.451*
Cc1cc(N2CCC(C)CC2)nc2ccc(NC(=O)CCC(=O)NC3CCCCCC3)cc12,1
CC(C)CN(CC(C)C)S(=O)(=O)c1ccc(C(=O)Nc2nnc(-c3ccc(Cl)s3)o2)cc1,0.863
Cc1ccc(C)c(NCC(O)Cn2c(C)c(C)c3ccccc32)c1 (stereo unspecified),0.674
COc1ccc(NC(=O)C2CCN(S(=O)(=O)c3cccs3)CC2)cc1,0.985
O=C(CSc1nnc(CNC(=O)c2c(F)cccc2Cl)o1)Nc1ccccc1,0.91
O=C(CCc1ccccc1)NC(c1ccc(Cl)cc1)c1ccc2cccnc2c1O (stereo unspecified),0.621
Cc1nn(-c2ccccc2C(C)C)c2c1C(=O)CC(C)(C)C2,0.742

# Screens deposited in PubChem BioAssay by Bradner/Qi Labs at DFCI.
